Data: PubChem BioAssay (NCATS)
Results filed as inconclusive are left out. Activity calls are given as the source filed them. The call rests on the fitted dose curve; in most records, active means well fitted curve in the direction sought with a large enough effect; inconclusive means small, poorly fitted or top-dose-only effect, or another doubt; inactive means no such curve, though single readings can be large; an effect the other way counts as inactive or inconclusive.

Assays:
[1] = system: NIH3T3; test: qHTS assay to identify novel small-molecules to repurpose for Merkel cell carcinoma treatment (AID 1296009); conditions: MCC and control cell lines, CellTiter-Glo viability, 72 h; at 44.8 µM (top of the series) unless noted; further: nearly all actives have a fitted effect of over 60% in size
Outline: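 Cells were incubated with compound for 72 hr at 37 degree celsius before CellTiter-Glo addition. Luminescence was normalized with no-cell wells as full cytotoxicity and DMSO as baseline.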

[2] = system: C33A; test: Primary qHTS to identify gynecologic anti-cancer compounds using libraries of approved drugs and bioactive compounds (AID 1345084); conditions: Gynecologic cancer cell panel viability, ATPlite luminescence, 48 h; series mostly up to 57.5 µM; further: on the % scale 0 is the no-effect control and ±100 the full control effect; nearly all actives have a fitted effect of over 55% in size
Outline: (§1)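 48 h compound exposure at 37 C, 5% CO2; five-point qHTS. ATPlite luminescence readout of cell ATP.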

[3] = system: CAOV3; test: as above; conditions: Gynecologic cancer cell panel viability, ATPlite luminescence, 48 h; series mostly up to 57.5 µM
Outline: as §1

[4] = system: CASKI; test: as above; conditions: Gynecologic cancer cell panel viability, ATPlite luminescence, 48 h; series mostly up to 57.5 µM
Outline: as §1

[5] = system: Es-2; test: as above; conditions: Gynecologic cancer cell panel viability, ATPlite luminescence, 48 h; series mostly up to 57.5 µM
Outline: as §1

[6] = system: HeLa; test: as above; conditions: Gynecologic cancer cell panel viability, ATPlite luminescence, 48 h; series mostly up to 57.5 µM
Outline: as §1

[7] = system: Hek293T; test: as above; conditions: Gynecologic cancer cell panel viability, ATPlite luminescence, 48 h, control line for the selectivity index; series mostly up to 57.5 µM
Outline: as §1

[8] = system: JEG-3; test: as above; conditions: Gynecologic cancer cell panel viability, ATPlite luminescence, 48 h; series mostly up to 57.5 µM
Outline: as §1

[9] = system: OV90; test: as above; conditions: Gynecologic cancer cell panel viability, ATPlite luminescence, 48 h; series mostly up to 57.5 µM
Outline: as §1

[10] = system: PA-1; test: as above; conditions: Gynecologic cancer cell panel viability, ATPlite luminescence, 48 h; series mostly up to 57.5 µM
Outline: as §1

[11] = system: SKOV3; test: as above; conditions: Gynecologic cancer cell panel viability, ATPlite luminescence, 48 h; series mostly up to 57.5 µM
Outline: as §1

[12] = system: Tov-21-G; test: as above; conditions: Gynecologic cancer cell panel viability, ATPlite luminescence, 48 h; series mostly up to 57.5 µM
Outline: as §1

[13] = system: Tov112D; test: as above; conditions: Gynecologic cancer cell panel viability, ATPlite luminescence, 48 h; series mostly up to 57.5 µM
Outline: as §1

Fc1cccc(CN(C2=NCCN2)c2c(Cl)cccc2Cl)c1
inactive: outcome [1] | Potency [2] | Potency [3] | outcome [4] | Potency [5] | Potency [6] | Potency [7] | Potency [8] | Potency [9] | Potency [10] | Potency [11] | Potency [12] | Potency [13]

Cn1cc(CCn2cnc(-c3cnn(C)c3)c2-c2ccc(C#N)cc2)cn1
inactive: outcome [1] | Potency [2] | Potency [3] | outcome [4] | Potency [5] | Potency [6] | Potency [7] | Potency [8] | Potency [9] | Potency [10] | Potency [11] | Potency [12] | Potency [13]

Oc1ccc(CC2NCCc3cc(O)c(O)cc32)cc1 (centres undefined)
inactive: outcome [1] | Potency [2] | Potency [3] | outcome [4] | Potency [5] | Potency [6] | Potency [7] | Potency [8] | Potency [9] | Potency [10] | Potency [11] | Potency [12] | Potency [13]

CC(C)(OC1OC(CO)C(O)C(O)C1O)C1CCC(O)(CO)C2CC(=O)C(C)(O)C2C1 (centres undefined)
inactive: outcome [1] inactive [at 17.4 µM] | Potency [2] | Potency [3] | outcome [4] | Potency [5] | Potency [6] | Potency [7] | Potency [8] | Potency [9] | Potency [10] | Potency [11] | Potency [12] | Potency [13]

Cc1ccc2nc(NC(=O)CSc3nc4c(c(=O)n3-c3ccc(F)cc3)SCC4)sc2c1
inactive: outcome [1] | Potency [2] | Potency [3] | outcome [4] | Potency [5] | Potency [6] | Potency [7] | Potency [8] | Potency [9] | Potency [10] | Potency [11] | Potency [12] | Potency [13]

CCC(CC)CC1(C(=O)Nc2ccccc2SC(=O)C(C)C)CCCCC1
inactive: outcome [1] | Potency [2] | Potency [3] | outcome [4] | Potency [5] | Potency [6] | Potency [7] | Potency [8] | Potency [9] | Potency [10] | Potency [11] | Potency [12] | Potency [13]

COC(=O)c1ccc(OC)cc1O[C@@H]1O[C@H](CO[C@@H]2OC[C@@H](O)[C@H](O)[C@H]2O)[C@@H](O)[C@H](O)[C@H]1O
inactive: outcome [1] inactive [at 17.4 µM] | Potency [2] | Potency [3] | outcome [4] | Potency [5] | Potency [6] | Potency [7] | Potency [8] | Potency [9] | Potency [10] | Potency [11] | Potency [12] | Potency [13]

CC(C)(CC(=O)N1CCCC1)NCC(=O)N1C[C@@H](F)C[C@H]1C#N
inactive: outcome [1] | Potency [2] | Potency [3] | outcome [4] | Potency [5] | Potency [6] | Potency [7] | Potency [8] | Potency [9] | Potency [10] | Potency [11] | Potency [12] | Potency [13]

CC/C=C\[C@H](O)[C@H](O)C1=C(C)C(=O)[C@]2(O1)C(=O)N[C@@](O)(C(=O)c1ccccc1)[C@@H]2O
inactive: outcome [1] inactive [at 17.4 µM] | Potency [2] | Potency [3] | outcome [4] | Potency [5] | Potency [6] | Potency [7] | Potency [8] | Potency [9] | Potency [10] | Potency [11] | Potency [12] | Potency [13]

Cc1onc(-c2c(Cl)cccc2Cl)c1CC(=O)NCc1ccc(OCC(F)(F)F)nc1
inactive: outcome [1] | Potency [2] | Potency [3] | outcome [4] | Potency [5] | Potency [6] | Potency [7] | Potency [8] | Potency [9] | Potency [10] | Potency [11] | Potency [12] | Potency [13]

C[C@@H]1O[C@@H](O[C@H]2[C@H](OC(=O)[C@]34CCC(C)(C)C[C@H]3C3=CCC5[C@@]6(C)C[C@@H](O)[C@@H](O[C@@H]7O[C@H](CO)[C@@H](O)[C@H](O)[C@H]7O)[C@@](C)(CO)C6[C@H](O)C[C@@]5(C)[C@]3(C)CC4)OC[C@H](O)[C@@H]2O)[C@H](O)[C@H](O[C@@H]2OC[C@](O)(CO)[C@H]2O)[C@H]1O[C@@H]1OC[C@@H](O)[C@H](O[C@H]2O[C@H](C)[C@@H](O)[C@H](O)[C@@H]2O)[C@H]1O (some centres undefined)
inactive: outcome [1] inactive [at 9.27 µM] | activity change, negative = cytotoxicity [2] 7.61% [at 6.55 µM] | activity change, negative = cytotoxicity [3] 0.345% [at 6.55 µM] | activity change, negative = cytotoxicity [4] 0.644% [at 6.55 µM] | activity change, negative = cytotoxicity [5] -2.14% [at 6.55 µM] | activity change, negative = cytotoxicity [6] 14.1% [at 6.55 µM] | activity change, negative = cytotoxicity [7] 4.59% [at 6.55 µM] | activity change, negative = cytotoxicity [8] 14.8% [at 6.55 µM] | activity change, negative = cytotoxicity [9] -9.58% [at 6.55 µM] | activity change, negative = cytotoxicity [10] 3.83% [at 6.55 µM] | activity change, negative = cytotoxicity [11] 3.05% [at 6.55 µM] | activity change, negative = cytotoxicity [12] -0.147% [at 6.55 µM] | activity change, negative = cytotoxicity [13] 7.72% [at 6.55 µM]

CC1=C2C(=O)C=C(CO[C@@H]3O[C@H](CO)[C@@H](O)[C@H](O)[C@H]3O)[C@@H]2[C@H]2OC(=O)[C@H](C)[C@@H]2[C@@H](O)C1
inactive: outcome [1] inactive [at 17.4 µM] | Potency [2] | Potency [3] | outcome [4] | Potency [5] | Potency [6] | Potency [7] | Potency [8] | Potency [9] | Potency [10] | Potency [11] | Potency [12] | Potency [13]

COc1cc(/C=C/C(=O)O[C@@H]2C[C@@](O)(C(=O)O)C[C@@H](O)[C@@H]2O)ccc1O
inactive: outcome [1] | Potency [2] | Potency [3] | outcome [4] | Potency [5] | Potency [6] | Potency [7] | Potency [8] | Potency [9] | Potency [10] | Potency [11] | Potency [12] | Potency [13]
